Experimental data as given in PubChem BioAssay (NCATS).
Results filed as inconclusive are left out. Active and inactive are the calls of the source. Calls come from the whole dose curve; as a rule, active = well fitted inhibition curve with a large enough effect; inconclusive = small, poorly fitted or top-dose-only effect; inactive = flat fitted curve, though single readings scatter.

Test system: CRL-7250
Test: qHTS assay to identify novel small-molecules to repurpose for Merkel cell carcinoma treatment (AID 1296009); note: nearly all actives have a fitted effect of over 60% in size
Details: MCC and control cell lines, CellTiter-Glo viability, 72 h; at 44.8 µM (top of the series) unless noted
Procedure, shortened: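 Viability readout: ATP luminescence (CellTiter-Glo) after 72 hr drug exposure at 37 degree celsius. Dose-response format was 8 points for NPC and 11 points for MIPE; data normalized to in-plate controls.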

Row | Compound | outcome
1 | COc1ccc2cc1Oc1cc3c(cc1OC)CC[N+](C)(C)[C@H]3Cc1ccc(cc1)Oc1c(OC)c(OC)cc3c1[C@@H](C2)[N+](C)(C)CC3 | inactive
2 | Cn1nnc2c(C(N)=O)ncn2c1=O | inactive
3 | CCN(CC)CC#CCOC(=O)C(O)(c1ccccc1)C1CCCCC1 (stereo not given) | inactive
4 | COC(=O)[C@@H]1[C@H]2C[C@H]3c4[nH]c5ccccc5c4CCN3C[C@@H]2CC[C@@H]1O | inactive
5 | OC[C@H]1O[C@@H]2O[C@H]3[C@H](O)[C@@H](O)[C@@H](O[C@H]4[C@H](O)[C@@H](O)[C@@H](O[C@H]5[C@H](O)[C@@H](O)[C@@H](O[C@H]6[C@H](O)[C@@H](O)[C@@H](O[C@H]7[C@H](O)[C@@H](O)[C@@H](O[C@H]8[C@H](O)[C@@H](O)[C@@H](O[C@H]1[C@H](O)[C@H]2O)O[C@@H]8CO)O[C@@H]7CO)O[C@@H]6CO)O[C@@H]5CO)O[C@@H]4CO)O[C@@H]3CO | inactive
6 | CCO/C([O-])=N/c1c[n+](N2CCOCC2)no1 | inactive
7 | CC1(COc2ccc(CC3SC(=O)NC3=O)cc2)CCCCC1 (stereo not given) | inactive
8 | NC(N)=NS(=O)(=O)c1ccc(N)cc1 | inactive
9 | Cn1c(=O)c2[nH]c(Br)nc2n(C)c1=O | inactive
10 | CN(C)C(=O)Oc1ccc[n+](C)c1 | inactive
11 | O=[N+]([O-])c1cncn1CCN1CCOCC1 | inactive
12 | O=c1cc(O)c(Cl)c[nH]1 | inactive
13 | Cc1cccc(C)c1NC(=O)c1cc(S(N)(=O)=O)c(Cl)cc1O | inactive
14 | NC(=O)NC1NC(=O)NC1=O (stereo not given) | inactive
15 | OCc1ccc(Cl)cc1Cl | inactive
